This is an account of results in paper PMC10668032, “Altered binding affinity of SIX1-Q177R correlates with enhanced WNT5A and WNT pathway effector expression in Wilms tumor”.

The full ranking holds about 33,000 sequences; the median of “e-score” is about -0.053, and the highest 2% start at about 0.38. The full list was thinned out, with the highest values kept by preference.

The experiment has as its target T1, SIX1 homeodomain (reference allele) (human, UniProt Q15475 108-198).
T1 sequence: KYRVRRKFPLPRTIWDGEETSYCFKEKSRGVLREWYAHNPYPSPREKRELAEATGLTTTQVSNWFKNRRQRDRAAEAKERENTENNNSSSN
The experiment can be described thus: universal protein binding microarray; Universal all-10-mer PBM (8x60K, AMADID 030236), 300 nM GST-tagged protein, Alexa Fluor 488 anti-GST; buffer, salt, pH and temperature not stated (as in Berger); high values mean tight binding. The following applies: protein: ivt; tags: N-terminal GST; dsDNA, one strand shown. The essentials:
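Homeodomains carrying a GST tag were produced by in vitro transcription/translation, then quantified by anti-GST western blot against a recombinant GST standard curve. Duplicate applications at 300 nM final concentration were made to universal 'all 10-mer' protein binding microarrays in 8×60K format. The Universal PBM Analysis Suite was used to express binding as 8-mer E-scores.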
As to AGATCGGG, the binding signal came to 0.294 ± 0.0193 E-score.
Then CAATCCAC, with 0.168 ± 0.0919 E-score.
As for AAGGGATT, the figure is 0.188 ± 0.061 E-score.
As for ATACCCAA, the figure is 0.401 ± 0.0166 E-score; as for AGATATTC, 0.219 ± 0.06 E-score.
As to AATATCCT, the binding signal worked out at 0.282 ± 0.0516 E-score.
As to CTTGTATC, the binding signal stood at 0.266 ± 0.0293 E-score.
GGGATACA: the binding signal amounted to 0.383 ± 0.0303 E-score.
As for GGATCCTA, the figure is 0.377 ± 0.0205 E-score; as for GGATCTAA, 0.285 ± 0.00708 E-score; as for TGATACAA, 0.337 ± 0.0251 E-score.
As for ATCAGTTA, the figure is 0.182 ± 0.0174 E-score; as for CCAGATCC, 0.332 ± 0.0766 E-score.
Then ATCAAATA, with 0.239 ± 0.0859 E-score; and CTCGTATA, with 0.161 ± 0.055 E-score.
In the case of CTATTATC, the binding signal is 0.189 ± 0.0626 E-score.
Then ATCACGCA, with 0.203 ± 0.00725 E-score; and CGGATTGC, with 0.23 ± 0.0242 E-score; and CTGACACC, with 0.468 ± 0.0134 E-score.
Then GGTTGATA, with 0.384 ± 0.0228 E-score; and CAGTGATA, with 0.417 ± 0.0231 E-score; and GTACGATA, with 0.338 ± 0.0355 E-score.
On to GACCTATC, for which the binding signal turned out to be 0.269 ± 0.00861 E-score.
As for GCTATCGA, the figure is 0.253 ± 0.0112 E-score; as for ATGATCGA, 0.173 ± 0.029 E-score.
Then AGGGGTAC, with 0.178 ± 0.0933 E-score.
Then GCAGGAGA, with 0.153 ± 0.0104 E-score; and GATCTCCA, with 0.239 ± 0.0181 E-score; and CTACCATA, with 0.167 ± 0.0746 E-score.
For the sequence GTGGACAC, the binding signal worked out at 0.182 ± 0.0385 E-score.
As for CTATCTAC, the figure is 0.24 ± 0.0207 E-score; as for ACATGATA, 0.426 ± 0.0281 E-score; as for GATTATCC, 0.329 ± 0.00414 E-score.
AAGAATAC: the binding signal is 0.214 ± 0.0706 E-score.
Regarding GGATCCAA, the binding signal was found to be 0.41 ± 0.0258 E-score.
Then GATATCTA, with 0.392 ± 0.0618 E-score.
Then AAGTGATC, with 0.391 ± 0.00486 E-score; and AGGTATTA, with 0.385 ± 0.0849 E-score.
Then AATGTATA, with 0.259 ± 0.0211 E-score.
On to GCGGATCC, for which the binding signal was 0.348 ± 0.0564 E-score.
Turning to GTTTGATA, the binding signal was determined as 0.379 ± 0.067 E-score.
As for AGCCAGAT, the figure is 0.176 ± 0.0223 E-score; as for CGATCTCC, 0.31 ± 0.00569 E-score.
As for CGATGAGA, the figure is 0.191 ± 0.0564 E-score.
As to AACACCTG, the binding signal turned out to be 0.267 ± 0.00339 E-score.
Then GATCTTAC, with 0.275 ± 0.0138 E-score; and AGGGCGAT, with 0.284 ± 0.0121 E-score.
As for CCCGGGTA, the figure is 0.228 ± 0.0421 E-score; as for GGATCAAC, 0.39 ± 0.0049 E-score.
On to TGACCCCA, for which the binding signal came out at 0.198 ± 0.0237 E-score.
For the sequence AGGTATCC, the binding signal was determined as 0.461 ± 0.0111 E-score.
As for GCAAGATA, the figure is 0.17 ± 0.0455 E-score.
In the case of ATCTTGTC, the binding signal was 0.153 ± 0.0184 E-score.
Then AATACCTG, with 0.178 ± 0.0145 E-score; and ACGGGATA, with 0.376 ± 0.00774 E-score.
As to ATACCGCC, the binding signal amounted to 0.418 ± 0.0211 E-score.
Then AAACCCGG, with 0.163 ± 0.0401 E-score; and GGCATATA, with 0.29 ± 0.00948 E-score.
As for CTATACTA, the figure is 0.168 ± 0.0897 E-score.
As for ATATCTGG, the binding signal amounted to 0.298 ± 0.0486 E-score.
Then CGATATTA, with 0.365 ± 0.045 E-score.
As for ACCCGACA, the figure is 0.239 ± 0.0574 E-score; as for ATCGACAC, 0.306 ± 0.0819 E-score; as for CGATATAA, 0.243 ± 0.0501 E-score.
Then GGTTAGAA, with 0.153 ± 0.0251 E-score; and CGTCTCAG, with 0.161 ± 0.0511 E-score; and TCAGATCA, with 0.243 ± 0.0928 E-score.
Turning to AATATACA, the binding signal amounted to 0.222 ± 0.0386 E-score.
As for GCTTGATA, the figure is 0.351 ± 0.0581 E-score; as for ATATCTTC, 0.365 ± 0.0612 E-score.
Then CATCCCCC, with 0.199 ± 0.0656 E-score; and ACGATACT, with 0.439 ± 0.00647 E-score.
As for AACTGATC, the figure is 0.286 ± 0.0372 E-score; as for ATCAGGTA, 0.2929 ± 0.00141 E-score.
As to ATACCAAA, the binding signal worked out at 0.317 ± 0.0247 E-score.
Then ATTACATC, with 0.248 ± 0.072 E-score.
Then ATGATAGG, with 0.387 ± 0.0153 E-score; and GAGCGATA, with 0.344 ± 0.042 E-score; and ATATCCGG, with 0.4206 ± 0.00416 E-score.
Then ATCATCCA, with 0.275 ± 0.0117 E-score; and CTATCGCC, with 0.179 ± 0.0265 E-score.
Take GATAACCA: the binding signal came to 0.213 ± 0.00941 E-score.
Turning to CGGATGAG, the binding signal came to 0.183 ± 0.049 E-score.
For the sequence ATCACGTC, the binding signal was found to be 0.189 ± 0.0151 E-score.
As for ATATGTCG, the figure is 0.272 ± 0.052 E-score; as for ATATTCAG, 0.164 ± 0.0437 E-score.
